# MITF primary: MITF inhibitors, primary screen, biochemical, AlphaScreen, human. Microphthalmia-associated transcription factor (Homo sapiens), O75030. AlphaScreen MITF homodimerization, bead proximity signal. inhibition, % at 2.6 µM. 650,000 compounds, 0.91% hits; in the data active = inhibition above about 50%;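 note: 0% = vehicle wells with protein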
# GPR151 activ: activators of human GPR151, primary screen, cell-based, PathHunter beta-arrestin, luminescence | AID 1508602, 2020 | 650,000 compounds, 1% hits | G-protein coupled receptor 151 (Homo sapiens), Q8TDV0 | activation, % at 11.2 µM | PathHunter beta-arrestin GPR151 cells; in the data active = activation above about 4.9%;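 note: 0% = median of compound wells and 100% = cells with positive control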
# FBW7 act: FBW7 E3 ligase activators, primary screen, biochemical, AlphaScreen, human | normalized activity (activation), % at 26.1 µM | AlphaScreen FBW7–phospho-cyclin E peptide binding, activator screen | F-box/WD repeat-containing protein 7 (Homo sapiens), Q969H0 | 650,000 compounds, 0.13% hits | AID 1259310, 2017; in the data active = normalized activity above about 1.9%;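 note: purified mutant Fbw7 with reduced substrate affinity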
# Target sequence (Q969H0 whole entry, looked up): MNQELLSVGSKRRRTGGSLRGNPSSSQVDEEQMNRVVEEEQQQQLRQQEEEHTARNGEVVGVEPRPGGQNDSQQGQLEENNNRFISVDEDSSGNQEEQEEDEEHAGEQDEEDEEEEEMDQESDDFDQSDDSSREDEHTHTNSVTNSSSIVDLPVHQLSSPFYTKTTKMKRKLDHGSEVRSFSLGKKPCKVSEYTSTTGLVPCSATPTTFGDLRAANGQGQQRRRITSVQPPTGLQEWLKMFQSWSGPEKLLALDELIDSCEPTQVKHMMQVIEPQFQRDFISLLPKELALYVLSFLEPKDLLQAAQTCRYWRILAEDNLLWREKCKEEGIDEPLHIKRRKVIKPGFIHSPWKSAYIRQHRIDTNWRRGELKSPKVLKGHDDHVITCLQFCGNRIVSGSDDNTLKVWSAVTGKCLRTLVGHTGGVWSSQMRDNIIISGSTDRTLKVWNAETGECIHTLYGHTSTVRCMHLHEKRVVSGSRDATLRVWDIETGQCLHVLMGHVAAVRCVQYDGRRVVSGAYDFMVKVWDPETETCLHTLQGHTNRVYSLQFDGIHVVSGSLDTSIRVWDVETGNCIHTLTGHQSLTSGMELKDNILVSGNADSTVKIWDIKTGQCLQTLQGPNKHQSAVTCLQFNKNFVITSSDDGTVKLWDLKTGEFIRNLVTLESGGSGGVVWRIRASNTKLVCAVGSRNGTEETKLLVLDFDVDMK
# TEAD-YAP block: TEAD-YAP interaction inhibition, primary screen, TEAD-YAP interaction inhibitor project, luminescence, HEK-TIYL cells; TEAD-Gal4/YAP UAS-luciferase luminescence; inhibition, % at 9.12 µM; 640,000 compounds, 1.4% hits; in the data active = inhibition above about 32%;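 note: 0% = median of test compound wells and 100% = reference inhibitor wells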
# Active calls of the source: *; . = no result given. Sampled rows, rich in hits. Any-hit rate of the full collection: about 3.5%.
SMILES,MITF primary,GPR151 activ,FBW7 act,TEAD-YAP block
CS(=O)(=O)c1ccc2nc(NC(=O)C3=COCCO3)sc2c1,10,-1,0,-13
CCCC[n+]1ccccc1/C=C1\Sc2ccccc2N1CC,3,0,0,89*
COC(=O)c1c(OCc2cccnc2)cc(=O)n2c1CCN(CC(C)c1ccccc1)CC2 (stereo not given),13,2,0,8
Cc1ccc2c(c1)C1(NN=C(c3ccccc3O)S1)C(=O)N2 (stereo not given),3,0,0,54*
Cc1ccccc1NC(=S)Nc1cccnc1,9,-1,0,1
O=S(=O)(Nc1cccc(-c2ccc3nncn3n2)c1)c1cccc(C(F)(F)F)c1,16,-1,0,-8
CCOc1ccc(OCC(=O)Nc2cccc(C(=O)O)c2)cc1,1,5,0,4
CCn1c(SCC(=O)c2ccccc2F)nnc1C1CC1,-17,0,0,-32
COC(=O)C1=CN(Cc2ccc(OC)cc2)C=C(C(=O)OC)C1c1ccc(OC)c(OCc2ccccc2)c1,-3,-1,0,50*
Cc1ccc(NC(=O)COc2c(C)cccc2C)c(Br)c1,21,-1,2.5*,-17
CCOC(=O)c1cc(S(=O)(=O)NCc2cccs2)cn1C,16,0,0,1
CC(C)c1ccc2nc(-c3ccc(N4C(=O)c5cccc(F)c5C4=O)cc3)[nH]c2c1,-4,0,0,-9
CN(C)c1cccc(O[C@H]2C=C[C@@H](C#Cc3ccccc3)O[C@@H]2CO)c1,6,2,0,.
c1cncc(CCNc2ccnc3c(-c4ccc5ccccc5c4)cnn23)c1,-8,0,0,59*
O=C(Nc1cccnc1)c1ccc2c(c1)ncn2-c1ccccc1,-5,3,0,9
Cc1cccc(NC(=O)c2cnc(N3CCN(c4ncccn4)CC3)c3ccccc23)n1,-4,0,0,53*
COc1cc([N+](=O)[O-])cc(/C=N/NC(=O)c2cc(C)[nH]n2)c1O,59*,-1,-1,-5
COc1ccc(C(=O)Nc2ncc(Cc3ccc(F)cc3)s2)cc1OC,10,0,1,55*
COc1ccc(S(=O)(=O)NCC2CCCN(Cc3cc4ccccc4s3)C2)cc1 (stereo not given),11,5,0,8
CC(OC(=O)CC1CC2CCC1C2)C(N)=O (stereo not given),8,-1,0,-9
CC1CCCN(c2ncnc3c2cnn3-c2ccc(Cl)cc2)C1 (stereo not given),-8,1,0,94*
CCOc1cc2c(c([N+](=O)[O-])c1)NC(C(=O)O)C1CC=CC21 (stereo not given),73*,-1,-1,13
COc1cc(C2CC(=O)c3c([nH]c(C(=O)OCCSC)c3C)C2)cc(OC)c1OC (stereo not given),7,5,0,56*
Cc1[nH]n(-c2ccccc2)c(=O)c1/C=N/NC(=O)c1ccc(O)cc1O,59*,3,0,12
CN1CCN(c2ccc([N+](=O)[O-])cc2C(=O)N2CCCCC2)CC1,22,-2,0,4
SMILES,MITF primary,GPR151 activ,FBW7 act,TEAD-YAP block
CC(C)[C@@H](CO)Nc1ccnc2c(-c3ccccc3F)cnn12,10,3,0,56*
CCOC(=O)c1ccc(NC(=O)c2ccc3c(c2)OCCO3)cc1,6,0,0,35*
CCOc1cc(-c2nc3c(=O)n(C)c(=O)nc-3n(C)n2)ccc1OC(C)C,21,-3,0,95*
COc1ccccc1C1CC(=O)Nc2cc(C)c(C)cc21 (stereo not given),14,2,0,57*
CCOC(=O)C1CCCN(S(=O)(=O)c2cc(C(=O)Nc3ccc(CC)cc3)ccc2F)C1 (stereo not given),10,0,1,1
O=C(NC1CCCCC1)c1c(O)c2cccc3c2n(c1=O)CC3,10,0,0,4
Cc1ccc(OCC(=O)Nc2nccs2)cc1C,9,-1,0,75*
CC(Nc1ccc(C(F)(F)F)cc1[N+](=O)[O-])C(=O)O (stereo not given),-2,-1,0,12
CCC(C)(C)n1nnnc1CN(Cc1cc2cc(OC)ccc2[nH]c1=O)CC1CCCO1 (stereo not given),12,0,0,2
CCOC(=O)Cn1cc(/C=C2/C(=O)NC(=S)N(Cc3ccco3)C2=O)c2ccccc21,64*,-1,-1,2

# Assay outcomes: PubChem, The Scripps Research Institute Molecular Screening Center
